The results in this text go back to PMC9911399, “Two distinct binding modes provide the RNA-binding protein RbFox with extraordinary sequence specificity”.

Numbering of substitutions follows the chain as printed; changes in the protein carry UniProt numbers. The full ranking holds about 16,000 sequences; the median of “ka relative to ugcaugu” is about 0.0091, and the highest 2% start at about 0.032. What follows is part of a selection rich in the highest values, with near analogues and random picks from the rest.

T1: RBFOX1 RRM (Homo sapiens, UniProt Q9NWB1 109-208)
T1 sequence: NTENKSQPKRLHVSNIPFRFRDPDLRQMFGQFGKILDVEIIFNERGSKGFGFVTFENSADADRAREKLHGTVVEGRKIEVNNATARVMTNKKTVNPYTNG

B1: UUCUUAU (DNA:RNA)
RNA: GGGAGACCGGAAUUCAGAUUGUCCUUCUUAUUUAAAUCCCGUCGUAGCCACCA
DNA 1: CAATCTGAATTCCGGTCTCCC
DNA 2: TGGTGGCTACGACGGGATT
B2: UGAUCGU (DNA:RNA)
RNA: B1 RNA with U26G, C27A, U29C, A30G
DNA 1: CAATCTGAATTCCGGTCTCCC
DNA 2: TGGTGGCTACGACGGGATT
B3: CCACUCA (DNA:RNA)
RNA: B1 RNA with U25C, U26C, C27A, U28C, A30C, U31A
DNA 1: CAATCTGAATTCCGGTCTCCC
DNA 2: TGGTGGCTACGACGGGATT
B4: GCAAACU (DNA:RNA)
RNA: B1 RNA with U25G, U26C, C27A, U28A, U29A, A30C
DNA 1: CAATCTGAATTCCGGTCTCCC
DNA 2: TGGTGGCTACGACGGGATT
B5: GGAACAC (DNA:RNA)
RNA: B1 RNA with U25G, U26G, C27A, U28A, U29C, U31C
DNA 1: CAATCTGAATTCCGGTCTCCC
DNA 2: TGGTGGCTACGACGGGATT
B6: AGCAUGA (DNA:RNA)
RNA: B1 RNA with U25A, U26G, U28A, A30G, U31A
DNA 1: CAATCTGAATTCCGGTCTCCC
DNA 2: TGGTGGCTACGACGGGATT
B7: UAGCAUG (DNA:RNA)
RNA: B1 RNA with U26A, C27G, U28C, U29A, A30U, U31G
DNA 1: CAATCTGAATTCCGGTCTCCC
DNA 2: TGGTGGCTACGACGGGATT
B8: AAGCAUA (DNA:RNA)
RNA: GGGAGACCGGAAUUCAGAUUGUCCAAGCAUAUUAAAUCCCGUCGUAGCCACCA
DNA 1: CAATCTGAATTCCGGTCTCCC
DNA 2: TGGTGGCTACGACGGGATT
B9: AGCAUAA (DNA:RNA)
RNA: B1 RNA with U25A, U26G, U28A, U31A
DNA 1: CAATCTGAATTCCGGTCTCCC
DNA 2: TGGTGGCTACGACGGGATT
B10: AGAAUGC (DNA:RNA)
RNA: B8 RNA with A26G, G27A, C28A, A29U, U30G, A31C
DNA 1: CAATCTGAATTCCGGTCTCCC
DNA 2: TGGTGGCTACGACGGGATT
B11: AGCAUGC (DNA:RNA)
RNA: B1 RNA with U25A, U26G, U28A, A30G, U31C
DNA 1: CAATCTGAATTCCGGTCTCCC
DNA 2: TGGTGGCTACGACGGGATT
B12: AAGCAUG (DNA:RNA)
RNA: B8 RNA with A31G
DNA 1: CAATCTGAATTCCGGTCTCCC
DNA 2: TGGTGGCTACGACGGGATT
B13: AAGCAUC (DNA:RNA)
RNA: B8 RNA with A31C
DNA 1: CAATCTGAATTCCGGTCTCCC
DNA 2: TGGTGGCTACGACGGGATT
B14: UAGCAUC (DNA:RNA)
RNA: B8 RNA with A25U, A31C
DNA 1: CAATCTGAATTCCGGTCTCCC
DNA 2: TGGTGGCTACGACGGGATT
B15: UAGCAUA (DNA:RNA)
RNA: B8 RNA with A25U
DNA 1: CAATCTGAATTCCGGTCTCCC
DNA 2: TGGTGGCTACGACGGGATT
B16: ACCAGCA (DNA:RNA)
RNA: B8 RNA with A26C, G27C, C28A, A29G, U30C
DNA 1: CAATCTGAATTCCGGTCTCCC
DNA 2: TGGTGGCTACGACGGGATT
B17: AGCCUGC (DNA:RNA)
RNA: B8 RNA with A26G, G27C, A29U, U30G, A31C
DNA 1: CAATCTGAATTCCGGTCTCCC
DNA 2: TGGTGGCTACGACGGGATT
B18: GGUGGAA (DNA:RNA)
RNA: B8 RNA with A25G, A26G, G27U, C28G, A29G, U30A
DNA 1: CAATCTGAATTCCGGTCTCCC
DNA 2: TGGTGGCTACGACGGGATT
B19: UGGCGAC (DNA:RNA)
RNA: B8 RNA with A25U, A26G, A29G, U30A, A31C
DNA 1: CAATCTGAATTCCGGTCTCCC
DNA 2: TGGTGGCTACGACGGGATT
B20: CCGGGGC (DNA:RNA)
RNA: B8 RNA with A25C, A26C, C28G, A29G, U30G, A31C
DNA 1: CAATCTGAATTCCGGTCTCCC
DNA 2: TGGTGGCTACGACGGGATT

The target in the assay is T1, RBFOX1 RRM. As to the kind of experiment: EMSA; HiTS-Eq, 1 nM pool, 10 min; buffer printed only for the single-RNA assays: 10 mM Tris pH 7.5, 150 mM NaCl, 3.4 mM EDTA, 0.001% NP-40, 30 C. The settings on record: tags: His6 N-terminal (pET28a); label: 5' 32P. An outline of the steps: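 Relative association constants, normalised to the cognate motif, were derived by comparing read counts of each RNA species with those of the control reaction. The RNA sequenced was the free fraction, separated by 8% native PAGE after a 10 min equilibration in 50 µL of 1 nM 5′-radiolabelled RNA (7 randomized nucleotides) with increasing concentrations of purified wild-type or mutant RbFox RRM.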
(In general: In EMSA bound probe runs differently from free probe, usually more slowly.)
As for B1, the binding signal is 0.00377 KA relative to UGCAUGU.

For the molecule B2, the binding signal is 0.0285 KA relative to UGCAUGU.

For the molecule B3, the binding signal is 0.0037 KA relative to UGCAUGU.

B4: the binding signal is 0.00432 KA relative to UGCAUGU.

For B5, the binding signal is 0.0079 KA relative to UGCAUGU.

Regarding B6, the binding signal was 0.35 KA relative to UGCAUGU.

With B7, the binding signal was 0.795 KA relative to UGCAUGU.

In the case of B8, the binding signal was 0.00459 KA relative to UGCAUGU.

Turning to B9, the binding signal is 0.00471 KA relative to UGCAUGU.

As for B10, the binding signal is 0.022 KA relative to UGCAUGU.

Regarding B11, the binding signal is 0.888 KA relative to UGCAUGU.

As to B12, the binding signal is 0.674 KA relative to UGCAUGU.

Regarding B13, the binding signal is 0.0137 KA relative to UGCAUGU.

In the case of B14, the binding signal was 0.0216 KA relative to UGCAUGU.

B15: the binding signal was 0.011 KA relative to UGCAUGU.

Consider B16, for which the binding signal is 0.0049 KA relative to UGCAUGU.

With B17, the binding signal is 0.0203 KA relative to UGCAUGU.

Consider B18, for which the binding signal was 0.00994 KA relative to UGCAUGU.

For the molecule B19, the binding signal was 0.00695 KA relative to UGCAUGU.

Consider B20, for which the binding signal was 0.0147 KA relative to UGCAUGU.
